# Test results reported in PubChem BioAssay (NCATS).
# Several values for one entry are separate records, joined by “and”; a condition that tells them apart may be missing. Identical values can stand only once. Records with an inconclusive call do not appear. Activity calls are given as the source filed them. Unless noted, calls follow the shape of the dose curve; as a rule, active = well fitted curve in the direction sought with a large enough effect; inconclusive = small, poorly fitted or top-dose-only effect, or another doubt; inactive = no such curve, though single readings can be large; an effect the other way counts as inactive or inconclusive.
# Legend:
# [1] = biological target: T1, Hexokinase-4 (Homo sapiens) + Glucokinase regulatory protein (Homo sapiens) (UniProt P35557+Q14397); assay: qHTS assay for inhibitors of recombinant human GCK-GKRP interaction: Diaphorase-coupled assay (AID 743205); details: G6PDH/diaphorase resorufin fluorescence; series mostly up to 57.5 µM
# T1 sequence (P35557 whole entry, looked up): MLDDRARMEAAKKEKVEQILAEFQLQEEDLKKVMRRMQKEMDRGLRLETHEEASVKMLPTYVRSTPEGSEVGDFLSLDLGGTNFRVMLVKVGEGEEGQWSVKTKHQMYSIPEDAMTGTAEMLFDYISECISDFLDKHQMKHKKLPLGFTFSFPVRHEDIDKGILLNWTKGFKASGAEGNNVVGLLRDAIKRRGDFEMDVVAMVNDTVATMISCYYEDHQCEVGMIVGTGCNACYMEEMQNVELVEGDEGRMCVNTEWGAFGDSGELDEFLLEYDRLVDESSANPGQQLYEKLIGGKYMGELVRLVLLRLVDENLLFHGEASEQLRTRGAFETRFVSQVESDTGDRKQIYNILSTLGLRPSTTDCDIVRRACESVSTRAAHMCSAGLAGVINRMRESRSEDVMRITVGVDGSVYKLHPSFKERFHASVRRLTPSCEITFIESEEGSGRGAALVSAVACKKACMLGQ
# T1 sequence (Q14397 whole entry, looked up): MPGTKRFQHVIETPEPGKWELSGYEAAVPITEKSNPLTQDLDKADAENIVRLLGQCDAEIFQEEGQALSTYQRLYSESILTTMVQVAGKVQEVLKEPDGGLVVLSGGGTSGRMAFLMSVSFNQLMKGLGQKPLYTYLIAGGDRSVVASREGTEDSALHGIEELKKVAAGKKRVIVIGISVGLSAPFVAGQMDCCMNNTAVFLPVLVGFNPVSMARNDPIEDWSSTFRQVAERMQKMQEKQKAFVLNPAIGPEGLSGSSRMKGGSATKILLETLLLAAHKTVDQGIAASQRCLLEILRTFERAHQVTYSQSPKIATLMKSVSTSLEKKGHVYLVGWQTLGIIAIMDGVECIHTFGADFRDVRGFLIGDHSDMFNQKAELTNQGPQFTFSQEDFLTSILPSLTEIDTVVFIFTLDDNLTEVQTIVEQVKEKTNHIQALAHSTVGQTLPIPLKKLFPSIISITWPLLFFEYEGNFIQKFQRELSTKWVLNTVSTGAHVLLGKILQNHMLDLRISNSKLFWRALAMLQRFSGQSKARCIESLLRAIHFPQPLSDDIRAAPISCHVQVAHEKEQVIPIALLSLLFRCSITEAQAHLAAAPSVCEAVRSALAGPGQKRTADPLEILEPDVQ
# In short: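 Compounds pre-incubated 20 min with substrate, then 10 nM GST-GCK with 10 nM FLAG-GKRP added. GCK activity coupled via G6PDH and diaphorase to resorufin (5 mM glucose, 0.4 mM ATP, 0.15 mM NADP+, pH 7.6), read kinetically over 30 minutes at Ex 525/Em 590 nm.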
# [2] = biological target: T1, Hexokinase-4 (Homo sapiens) + Glucokinase regulatory protein (Homo sapiens); assay: qHTS assay for inhibitors of recombinant human GCK-GKRP interaction: ADP-Glo assay (AID 743206); details: ADP-Glo luminescence, 60 min, 0% = vehicle-only wells with enzyme present; series mostly up to 76.9 µM;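 also: plate controls were DMSO plus enzyme for no effect and no enzyme for full effect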
# In short: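 Pin-transferred compounds meet a 15 nM GST-GCK/15 nM FLAG-GKRP/2 uM S6P mix (dispense concentrations). ATP is then added to 0.4 mM final with 5 mM glucose, and the reaction runs 60 min at room temperature. ADP is quantified luminescently.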
# [3] = biological target: T1, Hexokinase-4 (Homo sapiens) + Glucokinase regulatory protein (Homo sapiens); assay: qHTS assay for inhibitors of recombinant human GCK-GKRP interaction: HTRF assay (AID 743207); details: recombinant GCK-GKRP HTRF binding, 60 min, with sorbitol-6-phosphate; series mostly up to 57.5 µM;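 also: 0% = DMSO with GCK present and -100% = DMSO wells lacking GCK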
# In short: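 HTRF binding of 5 nM GST-GCK and 5 nM FLAG-GKRP with 2 uM S6P in pH 7.1 Hepes buffer (MgCl2, KCl, DTT, Tween 20, BSA). Anti-FLAG XL665 and anti-GST donor added, 60 min at room temperature; 665/615 nm read, normalized to with- and without-GCK controls.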
# [4] = qHTS Assay for Identifying Gametocytocidal Compounds (AID 743244); also: potency is read from the fitted curve at half-maximal effect;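 as to max response: % is scaled to controls: 0 for no effect and ±100 for the full control effect; actives lower the fluorescent signal which means gametocytes are killed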; details: P. falciparum 3D7 stage III-V gametocytes, alamarBlue, 72 h; max response: stronger effect = lower value
# In short: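 Fluorescence at Ex 525/Em 598 nm, recorded 24 h after alamarBlue addition, reports residual metabolic activity of 3D7 gametocytes (stages III–V) following 72 h compound exposure at 37 °C, 5% CO2.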
# [5] = qHTS profiling for inhibitors of Plasmodium falciparum (3D7) proliferation (AID 743322; call rule not given here;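 also: infected erythrocytes exposed to compound for 72 h before lysis; 100% = DMSO vehicle wells and 0% = 0.29 µM artemisinin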); details: P. falciparum 3D7 proliferation; at 28.7 µM (top of the series) unless noted
# In short: (§1)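 Parasite DNA was quantified by SYBR Green I fluorescence (ex 485, em 535 nm) after overnight lysis in saponin/Triton buffer at room temperature. Cultures at 0.3% parasitemia and 2.5% hematocrit were first exposed to compound for 72 h at 37 C; signals were normalised to artemisinin (0.29 uM) and vehicle wells.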
# [6] = qHTS profiling for inhibitors of Plasmodium falciparum (HB3) proliferation (AID 743324); details: Plasmodium falciparum HB3 blood-stage proliferation; at 28.7 µM (top of the series) unless noted;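 also: 100% = DMSO vehicle wells and 0% = artemisinin-treated control wells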
# In short: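 SYBR Green fluorescence (485 ex/535 em) of lysed cultures, incubated overnight at room temperature in the dark, quantifies parasite DNA. Infected erythrocytes at 0.3% parasitemia and 2.5% hematocrit were exposed 72 h; values normalized to DMSO and 0.29 uM artemisinin controls.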
# [7] = qHTS profiling of the MIPE4 collection as inhibitors of Plasmodium falciparum (3D7) proliferation (AID 743344; call rule not given here;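 also: scaled between DMSO vehicle wells and 0.29 µM artemisinin as full inhibition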); details: P. falciparum 3D7 in erythrocytes, SYBR Green DNA fluorescence, 72 h; at 28.5 µM (top of the series) unless noted
# In short: as §1
# [8] = qHTS profiling of the MIPE4 collection as inhibitors of Plasmodium falciparum (DD2) proliferation (AID 743345; call rule not given here); details: P. falciparum Dd2 in erythrocytes, SYBR Green DNA, 72 h; at 28.5 µM (top of the series) unless noted
# In short: as §1
# [9] = qHTS assay for cell viability of HEK293 cells (AID 743288); details: ATP luminescence (CellTiter-Glo), 18 h; max response: stronger effect = lower value; also: nearly all actives have a fitted effect of over 50% in size; also: potency is read from the fitted curve at half-maximal effect; as to max response: % is scaled to controls: 0 for no effect and ±100 for the full control effect
# In short: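 Steps: plate 2,000 parental HEK293 cells per well; incubate ≥5 h, 37 C; add compounds in DMSO; incubate 18 h, 37 C; add CellTiter-Glo; wait 30 min at room temperature; read luminescence.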
# [10] = qHTS assay for cell viability of the p53RE-bla HCT-116 cell line (AID 743292); details: p53RE-bla HCT-116 viability, ATP luminescence, 16 h; series mostly up to 95 µM; also: nearly all actives have a fitted effect of over 55% in size; also: potency is read from the fitted curve at half-maximal effect
# In short: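 CellSensor p53RE-bla HCT-116 cells, 4,000/well, preincubated 5 h at 37 C, then exposed to compounds in DMSO for 16 h at 37 C. Viability read as CellTiter-Glo luminescence (intracellular ATP) after 30 min at room temperature.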
compound,measurement,setting,value
Nc1nc(OCc2ccccc2)c2[nH]cnc2n1,outcome,[1],inactive
same,outcome,[2],inactive
same,outcome,[3],inactive
same,max response,[4],13.4% (inactive)
CC(C)c1ccc2c(c1)c(SC(C)(C)C)c(CC(C)(C)C(=O)O)n2Cc1ccc(Cl)cc1,outcome,[1],inactive
same,outcome,[2],inactive
same,outcome,[3],inactive
same,max response,[4],14.3% (inactive) and 21.6% (inactive)
same,remaining parasite growth % (stronger effect = lower value),[5],39.7%
same,"remaining proliferation (% of control), lower = more inhibition",[6],22.8%
same,"parasite growth, % of DMSO control",[7],21.7%
same,"parasite growth remaining, % of DMSO control (lower = more inhibition)",[8],42.3%
COc1cc2nc(N3CCN(C(=O)C4CCCO4)CC3)nc(N)c2cc1OC (stereo not drawn),outcome,[1],inactive
same,outcome,[2],inactive
same,outcome,[3],inactive
same,max response,[4],-8.17% (inactive) and 12.4% (inactive)
same,"parasite growth, % of DMSO control",[7],30.8%
same,"parasite growth remaining, % of DMSO control (lower = more inhibition)",[8],76.4%
NNc1nncc2ccccc12,outcome,[1],inactive
same,outcome,[2],inactive
same,outcome,[3],inactive
same,max response,[4],-0.582% (inactive) and 32.1% (inactive)
same,"parasite growth, % of DMSO control",[7],85.6%
same,"parasite growth remaining, % of DMSO control (lower = more inhibition)",[8],92.8%
Nc1ccc(S(N)(=O)=O)cc1,max response,[4],6.71% (inactive)
same,max response,[9],-1.9% (inactive)
same,Potency,[10],inactive
same,"parasite growth, % of DMSO control",[7],105%
same,"parasite growth remaining, % of DMSO control (lower = more inhibition)",[8],15.1%
Cc1ccc(NC(=O)c2ccc(CN3CCN(C)CC3)cc2)cc1Nc1nccc(-c2cccnc2)n1,Potency,[4],12.6 µM (active)
same,remaining parasite growth % (stronger effect = lower value),[5],1.04%
same,"parasite growth, % of DMSO control",[7],6.13%
same,"parasite growth remaining, % of DMSO control (lower = more inhibition)",[8],10.8%
CN1C(C(=O)Nc2ccccn2)=C(O)c2sccc2S1(=O)=O,max response,[4],15.1% (inactive)
N[C@@H](Cc1cc(I)c(Oc2cc(I)c(O)c(I)c2)c(I)c1)C(=O)O,max response,[4],2.42% (inactive)
same,max response,[9],-6.73% (inactive)
same,Potency,[10],inactive
same,"parasite growth, % of DMSO control",[7],89.8%
same,"parasite growth remaining, % of DMSO control (lower = more inhibition)",[8],89.9%
COc1cc(Nc2c(C#N)cnc3cc(OCCCN4CCN(C)CC4)c(OC)cc23)c(Cl)cc1Cl,Potency,[4],3.55 µM (active)
same,remaining parasite growth % (stronger effect = lower value),[5],-0.245%
same,"remaining proliferation (% of control), lower = more inhibition",[6],1.13%
same,"parasite growth, % of DMSO control",[7],6.35%
same,"parasite growth remaining, % of DMSO control (lower = more inhibition)",[8],10.9%
COCCCOc1ccnc(CS(=O)c2nc3ccccc3[nH]2)c1C (stereo not drawn),max response,[4],2.05% (inactive)
CC(C)[C@H](N)C(=O)OCCOCn1cnc2c(=O)[nH]c(N)nc21,max response,[4],18.3% (inactive)
same,"parasite growth, % of DMSO control",[7],102%
COc1cc(OC)c(C(=O)CCCN2CCCC2)c(OC)c1,max response,[4],4.14% (inactive)
same,max response,[9],-5.06% (inactive)
same,Potency,[10],inactive
same,"parasite growth, % of DMSO control",[7],90.8%
same,"parasite growth remaining, % of DMSO control (lower = more inhibition)",[8],120%
COc1c2occc2cc2ccc(=O)oc12,max response,[4],12.3% (inactive)
same,max response,[9],1.56% (inactive) and -7.55% (inactive)
same,Potency,[10],inactive
CCN(CCO)CCCC(C)Nc1ccnc2cc(Cl)ccc12 (stereo not drawn),max response,[4],-15.7% (inactive)
same,remaining parasite growth % (stronger effect = lower value),[5],0.834% and 0.742%
same,"remaining proliferation (% of control), lower = more inhibition",[6],1.3% and -0.152%
same,"parasite growth, % of DMSO control",[7],20.1%
same,"parasite growth remaining, % of DMSO control (lower = more inhibition)",[8],16.9%
CC1Cc2ccccc2N1NC(=O)c1ccc(Cl)c(S(N)(=O)=O)c1 (stereo not drawn),max response,[4],1.41% (inactive) and -0.446% (inactive)
Nc1cccc2c1CN(C1CCC(=O)NC1=O)C2=O (stereo not drawn),max response,[4],12.8% (inactive) and 1.91% (inactive)
same,remaining parasite growth % (stronger effect = lower value),[5],98.3% [at 57.5 µM] and 94.5% [at 57.5 µM]
same,"remaining proliferation (% of control), lower = more inhibition",[6],96.8% [at 57.5 µM] and 102% [at 57.5 µM]
same,"parasite growth, % of DMSO control",[7],83.6% [at 57.5 µM]
same,"parasite growth remaining, % of DMSO control (lower = more inhibition)",[8],107% [at 57.5 µM]
CN(C)c1ccc2nc3ccc(=[N+](C)C)cc-3sc2c1,Potency,[4],166 nM (active) and 303 nM (active)
same,Potency,[9],11.2 µM (active)
same,Potency,[10],28.2 µM (active)
same,remaining parasite growth % (stronger effect = lower value),[5],1.85% [at 57.5 µM]
same,"remaining proliferation (% of control), lower = more inhibition",[6],14.3% [at 57.5 µM]
same,"parasite growth, % of DMSO control",[7],60.1% and 20%
same,"parasite growth remaining, % of DMSO control (lower = more inhibition)",[8],16.9% and 18.5%
Cc1ccc(Nc2nccc(N(C)c3ccc4c(C)n(C)nc4c3)n2)cc1S(N)(=O)=O,max response,[4],45.8% (inactive)
COC(=O)C1=C(C)NC(C)=C(C(=O)OCCCN2CCC(c3ccccc3)(c3ccccc3)CC2)C1c1cccc([N+](=O)[O-])c1 (stereo not drawn),Potency,[4],10 µM (active)
same,"parasite growth, % of DMSO control",[7],114%
same,"parasite growth remaining, % of DMSO control (lower = more inhibition)",[8],107%
Nc1nc(Cl)nc2c1ncn2[C@H]1C[C@H](O)[C@@H](CO)O1,max response,[4],30.7% (inactive) and 5.06% (inactive)
same,max response,[9],-15% (inactive)
same,Potency,[10],inactive
same,remaining parasite growth % (stronger effect = lower value),[5],83.8% [at 57.5 µM]
same,"parasite growth, % of DMSO control",[7],102%
same,"parasite growth remaining, % of DMSO control (lower = more inhibition)",[8],90.9%
Cc1cccc(-c2[nH]ncc2-c2ccc3ncccc3n2)n1,max response,[4],-4.01% (inactive)
same,remaining parasite growth % (stronger effect = lower value),[5],92.9% [at 57.5 µM]
same,"remaining proliferation (% of control), lower = more inhibition",[6],89.3% [at 57.5 µM]
same,"parasite growth, % of DMSO control",[7],74.7%
same,"parasite growth remaining, % of DMSO control (lower = more inhibition)",[8],94.4%
